This is an account of results in ChEMBL document CHEMBL1157539, “Thousands of chemical starting points for antimalarial lead identification” (Nature, 2010).

The first assay relates to Plasmodium falciparum. Put plainly: GSK_TCMDC: Inhibition of Plasmodium falciparum 3D7 in whole red blood cells, using parasite LDH activity as an index of growth. Test compounds present at 2uM. The class given is functional.
`Cc1cc(-c2cc(-c3ccc(OCCN(C)C)cc3)[nH]c2-c2ccc3c(c2)CCC3=NO)ccn1` had an Inhibition of 100%.
`O=C(NC1CCN(Cc2ccccc2)CC1)c1cc(-c2ccncc2)c(-c2ccc(Cl)c(O)c2)o1.O=C(O)C(F)(F)F` showed an Inhibition of 100%.
Still for that read-out and setting: in the case of `CN1CCC(N2CCN(CCOc3cc(NC(=O)/C=C/c4ccccc4Cl)ccc3Br)CC2)CC1.O=C(O)C(=O)O` it was 100%; in that of `Cc1cccc2nc(-c3cccc(-c4cccc(NC(=O)c5cccnc5)c4)c3)[nH]c12`, 100%.
Same read-out and setting: in the case of `CCN(CC)CCN(Cc1ccc(-c2ccc(C(F)(F)F)cc2)cc1)C(=O)Cn1c(CCc2cc(F)ccc2F)nc(=O)c2ccccc21.O=C(O)C(O)C(O)C(=O)O` it was 98%; in that of `Cc1ccc(CN2CCN(Cc3cccc(NC(=O)c4ccc5ccccc5c4)c3)CC2)cc1C.O=C(O)C(F)(F)F`, 89%; in that of `Cc1ccc(NC(=O)c2cc(Br)cc(N3CCCN(C)CC3)c2)cc1F.O=C(O)C(F)(F)F`, 87%.
Same read-out and setting: in the case of `Cc1cc(O)c(-c2ccc(Sc3ccc(Cl)cc3)cc2)c(C)n1` it was 92%.
In the case of `COc1ccc2c(N/N=C/c3cccc([N+](=O)[O-])c3)cc(C)nc2c1`, the Inhibition was 100%.
The same measure, in the same setting: the value for `COc1ccc2c(c1)ncn2-c1cc(OCc2ccncc2Br)c(C(N)=O)s1` was 95%; that for `Cc1cc(=NN=Cc2ccccc2)c2cc(C(F)(F)F)ccc2[nH]1` was 100%; that for `O=C(Nc1ccc(Cl)cc1)c1ccc(CN2CCCN(Cc3ccc(F)cc3)CC2)cc1.O=C(O)C(F)(F)F` was 91%.
On the same count and under the same terms, in the case of `Nc1cccc(CNCc2ccc(-c3cccc(-c4nc5cc(C(F)(F)F)ccc5[nH]4)c3)cc2)c1.O=C(O)C(F)(F)F` it was 100%.

For the next assay, the system named is Plasmodium falciparum. Put plainly: GSK_TCMDC: Inhibition of Plasmodium falciparum Dd2 in whole red blood cells, using parasite LDH activity as an index of growth. Test compounds present at 2uM. The class given is functional.
In the case of `CN(c1ccccc1)c1ccnc(NC(=N)Nc2ccc(Cl)cc2)n1`, the Inhibition is recorded as 6%.
`CSc1nccc(-c2ccc3ccnc(N)c3c2)n1` yielded an Inhibition of 98%.
Still for that read-out and setting: the value for `COc1cccc(Nc2nc(C)cc(NCc3ccc(-n4ccnc4)cc3)n2)c1` was 99%; that for `CCOc1ccc(C(=O)Nc2cc(Br)c3c(c2)CNCC3)cc1Br.Cl` was 21%; that for `Cc1cc(C)c(C(=O)Nc2ccc3nc(C)cc(N)c3c2)c(C)c1.Cl` was 14%.
In turn, `CCOc1ccc2c(=NN=Cc3cc(OC)c(OC)cc3OC)cc(C)[nH]c2c1` yielded an Inhibition of 97%.
`CCc1cn2c3c(cc(C(=O)N[C@@H](Cc4ccccc4)[C@H](O)CNC4CCCCC4)cc13)N(CC)S(=O)(=O)CC2.O=CO`: the Inhibition was 98%.
The same measure, in the same setting: in the case of `CCOc1cc(C(=O)NCc2cc(Cl)cc(Cl)c2)ccc1-c1nc2cc(Cl)ccc2[nH]1` it was 5%; in that of `Cl.Clc1ccc(OC2CCC(Cn3ccnc3)(c3ccc(Cl)cc3Cl)CC2)c(Cl)c1` (stereo not drawn), 86%; in that of `COCc1cc(C)nc2sc(C(=O)Nc3cc(C(C)(C)C)ccc3O)c(N)c12`, 57%.
Same read-out and setting: in the case of `Nc1ccc(-c2nc3cc(C4=N[C@H]5CCCC[C@H]5N4)ccc3o2)cc1[N+](=O)[O-]` it was 33%; in that of `CN1CCCc2cc(NC(=O)c3cc(-c4ccc(Cl)cc4)cs3)ccc2C1.O=C(O)C(F)(F)F`, 34%; in that of `Nc1ccn([C@@H]2O[C@H](COC(c3ccccc3)(c3ccccc3)c3ccccc3)[C@@H](O)[C@@H]2O)c(=O)n1`, 2%.
Still for that read-out and setting: the value for `CCOc1ccc(C2CCN(CCCCNC(=O)c3ccc(NC(=O)c4ccc(Cl)cc4)cc3)CC2)c(CC)c1` was 64%; that for `Cn1nc(-c2ccc(CNC3CCc4ccccc43)cc2)c2cnc(NCCN3CCCC3)nc21` (stereo not drawn) was 17%; that for `COc1ccccc1N1CCN(CCCCNC(=O)c2ccc(NC(=O)c3cc(Cl)cc(Cl)c3)cc2)CC1` was 75%.
`CC(=O)N(C)c1cccc(C(=O)Nc2cccc(-c3cccc(-c4nc5cccc(C)c5[nH]4)c3)c2)c1` showed an Inhibition of 41%.
On the same count and under the same terms, in the case of `Cc1ccc(NC(=O)c2ccc(NCCCN3CC(C)CC(C)C3)c([N+](=O)[O-])c2)cc1F` (stereo not drawn) it was 85%; in that of `COc1ccccc1Cc1c(C)nc2nc(N)nc(N)c2c1C.Cl`, 2%; in that of `CCNC(=O)N1CCN(c2nc(-c3ccccc3)nc(COC)c2Cc2ccc(C)cc2)CC1`, 94%.
On the same count and under the same terms, in the case of `CC(C)N1CCC(N(Cc2ccc(-c3ccc(C(F)(F)F)cc3)cc2)C(=O)Cn2c(CCc3cccc(F)c3F)nc(=O)c3cccnc32)CC1.O=C(O)C(O)C(O)C(=O)O` it was 80%; in that of `O=C(Nc1cccc(CN2CCCN(Cc3ncc[nH]3)CC2)c1)c1ccc(Cl)c(Cl)c1.O=C(O)C(F)(F)F`, 16%; in that of `COc1ccccc1CNC(=O)c1ccc(N2CCN(c3ccncc3)CC2)cn1.O=C(O)C(F)(F)F`, 17%.
The same measure, in the same setting: the value for `CCC(C)NC(=O)Nc1cccc(-c2cccc(-c3nc4cccc(C)c4[nH]3)c2)c1` (stereo not drawn) was 27%; that for `O=C(Nc1cccc(C(F)(F)F)c1)c1ccc(S(=O)(=O)NCC2CCCN(CC3CCCCC3)C2)cc1.O=C(O)C(F)(F)F` (stereo not drawn) was 9%; that for `COc1ccc(Nc2nc(NC3CCN(Cc4ccccc4)CC3)cc(-c3ccncc3)n2)cc1` was 40%.
Take `COc1ccc(-c2cccc(NC(=O)c3cccc(C#N)c3)c2)cc1CN1CCC(O)CC1.O=C(O)C(F)(F)F`: the Inhibition is on record as 13%.
Same read-out and setting: in the case of `Cc1cc(-c2cc(-c3ccc(OCCN(C)C)cc3)[nH]c2-c2ccc3c(c2)CCC3=NO)ccn1` it was 92%.
As to `O=C(NC1CCN(Cc2ccccc2)CC1)c1cc(-c2ccncc2)c(-c2ccc(Cl)c(O)c2)o1.O=C(O)C(F)(F)F`, the Inhibition came out at 86%.
On the same count and under the same terms, the value for `CN1CCC(N2CCN(CCOc3cc(NC(=O)/C=C/c4ccccc4Cl)ccc3Br)CC2)CC1.O=C(O)C(=O)O` was 99%; that for `Cc1cccc2nc(-c3cccc(-c4cccc(NC(=O)c5cccnc5)c4)c3)[nH]c12` was 56%; that for `CCN(CC)CCN(Cc1ccc(-c2ccc(C(F)(F)F)cc2)cc1)C(=O)Cn1c(CCc2cc(F)ccc2F)nc(=O)c2ccccc21.O=C(O)C(O)C(O)C(=O)O` was 52%.
Regarding `Cc1ccc(CN2CCN(Cc3cccc(NC(=O)c4ccc5ccccc5c4)c3)CC2)cc1C.O=C(O)C(F)(F)F`, the Inhibition worked out at 23%.
On the same count and under the same terms, the value for `Cc1ccc(NC(=O)c2cc(Br)cc(N3CCCN(C)CC3)c2)cc1F.O=C(O)C(F)(F)F` was 1%; that for `Cc1cc(O)c(-c2ccc(Sc3ccc(Cl)cc3)cc2)c(C)n1` was 84%.
On the same count and under the same terms, in the case of `COc1ccc2c(N/N=C/c3cccc([N+](=O)[O-])c3)cc(C)nc2c1` it was 97%; in that of `COc1ccc2c(c1)ncn2-c1cc(OCc2ccncc2Br)c(C(N)=O)s1`, 50%.
Same read-out and setting: in the case of `Cc1cc(=NN=Cc2ccccc2)c2cc(C(F)(F)F)ccc2[nH]1` it was 97%; in that of `O=C(Nc1ccc(Cl)cc1)c1ccc(CN2CCCN(Cc3ccc(F)cc3)CC2)cc1.O=C(O)C(F)(F)F`, 8%.
Compound `Nc1cccc(CNCc2ccc(-c3cccc(-c4nc5cc(C(F)(F)F)ccc5[nH]4)c3)cc2)c1.O=C(O)C(F)(F)F` came in with an Inhibition of 100%.

By Inhibition is commonly meant the share of the control response that was lost under treatment. A higher Inhibition goes with a response far below the control.
